Consider 13 compounds from PubChem BioAssay (NCI).

About 83,000 compounds went through this panel and 20% of them were active in at least one assay; those are over-represented in the sample as a whole.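 Compound tested at a single concentration for 48 hours in 96-well plates; a percent growth value below 10 was scored as active.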 The source made the active and inactive calls.

This experiment has as its system HCT-15 colon. As to the kind of experiment: NCI-60 one-dose screen, 48 h (100 = growth as untreated, 0 = no growth, -100 = all killed). To be noted: 10 µM unless noted.
Consider `O=C1C(Cl)=C(NCCCCCCNC2=C(Cl)C(=O)c3ccccc3C2=O)C(=O)c2ccccc21`, for which the growth was 63.3% (inactive).
In the case of `CCCC/C=C/[C@@H]1C[C@H]1CCO`, the growth is 97.7% (inactive).
On to `C=C(C)[C@@H]1CC[C@]2(CO)CC[C@]3(C)[C@H](CC[C@@H]4[C@@]5(C)CC[C@H](NCO)C(C)(C)[C@@H]5CC[C@]43C)[C@@H]12`, for which the growth was -80.7% (active).
For the compound `Cc1cccc(/C=C/c2c(C(=O)/C=C/c3ccccc3)c(C)nc3ccccc23)c1`, the growth was -58.8% (active).
With `Cc1ccc(-c2nc(N3CCCNCC3)c3oc(-c4ccc(C)cc4)nc3n2)cc1` the figure was -72.9% (active); with `Cc1sc2nc(NCCc3c[nH]c4ccc(Cl)cc34)[nH]c(=O)c2c1C`, 7.96% (active).
Consider `COc1ccc(OC)c(Nc2nnc(-c3ccc(O)c(OC)c3)o2)c1`, for which the growth is 46.5% (inactive).
As to `COc1ccccc1NC(=O)N=Nc1c(O)[nH]c2ccccc12`, the growth is 94.4% (inactive).
Consider `Nc1nc2ccccc2c2c1S(=O)(=O)c1ccc(Cl)cc1C2=O`, for which the growth was 1.95% (active).
With `Nc1n[nH]c2cccc(C#Cc3cccc(C(=O)Nc4cc(C(F)(F)F)cc(C(F)(F)F)c4)c3)c12` the figure was 70.4% (inactive); with `CS(=O)(=O)Nc1cc(-c2ccc3ncnc(Nc4ccc5c(cnn5Cc5ccc(F)cc5)c4)c3c2)cnc1Cl`, 82.1% (inactive).
On to `Fc1cc2c(cc1Cl)N(c1ncnc3ccc(-c4ccc5n[nH]nc5c4)cc13)CC2`, for which the growth was 95.7% (inactive).
The value for `CCN1C(=S)N(c2ccccc2)C2NC(=S)N(/N=C/C=C/c3ccccc3OC)C21` (stereo not drawn) was 12.9% (inactive).
